TRPV1 ag: agonists of human vanilloid receptor 1 (TRPV1) | Q8NER1 | TRPV1-expressing cells, Fluo-8 calcium influx, agonist mode | 0.19% of 320,000 active | activation, % at 8.33 µM; in the data active means activation above about 80%; inconclusive means between about 30% and that limit
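Cells expressing TRPV1 were dye-loaded with Fluo-8 and read kinetically: 10 s baseline, 3 min after compound (agonist portion), then 2 min after EC20 capsaicin (allosteric enhancer portion). Calcium-bound dye fluorescence at 480/520 nm.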
Gal4-VP16 FLuc: counter-screen for ROR gamma inhibitors: Gal4-VP16 reporter. 3.5% of 310,000 active. Potency, µM (top dose mostly 53.6 µM), hits mostly inhibitors. AID 2546. Drosophila S2 Gal4-VP16 UAS-luciferase, luminescence, 20 h;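 further: Gal4-VP16 expression switched on by copper sulfate through the metallothionein promoter; nearly all actives have a fitted effect of over 50% in size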
uPA surface inh: blocks generation of uPA at the cell surface. Potency, µM (highest dose often 38.3 µM), usual class: inhibitors. 0.31% of 330,000 active. AID 540303. cell surface uPA generation assay, qHTS; active means well fitted inhibition curve with a large enough effect; inconclusive means small, poorly fitted or top-dose-only effect; inactive means no such curve, though single readings can be large or run the other way; tested in mouse RAW 264.7 cells; further: nearly all actives have a fitted effect of over 55% in size
RORg inh: inhibitors of mouse ROR gamma transcriptional activity; P51450; Drosophila S2 Gal4-RORgamma UAS-luciferase reporter, 20 h; Potency, µM (series often up to 53.6 µM), hits mostly inhibitors; 5.4% of 310,000 active; further: nearly all actives have a fitted effect of over 60% in size
Target sequence (P51450 whole entry, looked up, the tested form may be a part): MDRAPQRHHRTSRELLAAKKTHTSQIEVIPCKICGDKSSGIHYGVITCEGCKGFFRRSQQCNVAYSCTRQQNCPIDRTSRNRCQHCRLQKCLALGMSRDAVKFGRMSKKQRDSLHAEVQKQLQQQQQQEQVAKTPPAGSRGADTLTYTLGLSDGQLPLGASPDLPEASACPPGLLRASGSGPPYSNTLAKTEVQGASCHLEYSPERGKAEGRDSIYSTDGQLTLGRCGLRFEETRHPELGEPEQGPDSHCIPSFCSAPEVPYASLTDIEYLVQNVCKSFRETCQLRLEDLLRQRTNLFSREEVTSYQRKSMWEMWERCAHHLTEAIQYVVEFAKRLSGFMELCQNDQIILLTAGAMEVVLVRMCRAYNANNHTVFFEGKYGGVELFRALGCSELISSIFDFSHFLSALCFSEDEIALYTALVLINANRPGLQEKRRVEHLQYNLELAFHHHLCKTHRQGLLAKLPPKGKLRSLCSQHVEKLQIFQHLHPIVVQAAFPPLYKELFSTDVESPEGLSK
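Schneider cells (Drosophila), stable Gal4 DBD–ROR gamma + UAS-luc; 1 hr cmpd preincubation; Cu2+ induction 700 uM final; 20 hr ambient; luminescence.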
TRPV1 potentiator: potentiators of human vanilloid receptor 1 (TRPV1); TRPV1-expressing cells, Fluo-8 calcium influx, capsaicin EC20 potentiation; potentiation, % at 8.33 µM; 0.02% of 320,000 active; in the data active means potentiation above about 80%; inconclusive means between about 30% and that limit
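TRPV1-expressing cells were cultured overnight at 35.5C and loaded with Fluo-8 calcium dye for 40 to 90 min at room temperature. After a 10 s baseline, compound was added and calcium influx was read kinetically for 3 min (ex 480/em 520 nm).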
Of the large screens only hits and unclear results are named; the others gave an inactive call. In the library only some 5.8% were active in any assay of this set; here they are far more common. Unless noted, the call rests on the fitted dose curve; in most records, active means well fitted curve in the direction sought with a large enough effect; inconclusive means small, poorly fitted or top-dose-only effect, or another doubt; inactive means no such curve, though single readings can be large; an effect the other way counts as inactive or inconclusive.

O=C(NN1C(=O)c2ccccc2C1=O)C1CCCCC1	none
Brc1ccc2[nH]c3c(N4CCc5ccccc5C4)ncnc3c2c1	none
CCc1c(C)nc2cc(-c3ccc(OC)c(OC)c3)nn2c1NCC1CC1	Gal4-VP16 FLuc 4.5µM, RORg inh 11µM
C/C(=N\NC(=O)C(N)=O)c1cccc(C(F)(F)F)c1	none
CC1=NN(C(=O)c2ccc(Cn3nc(C)c(Br)c3C)cc2)C(O)(C(F)(F)F)C1 (stereo unspecified)	Gal4-VP16 FLuc 13µM, RORg inh inconclusive
COc1ccccc1/C=C/C=N/NC(=O)c1cccs1	Gal4-VP16 FLuc inconclusive, RORg inh 7.9µM
COc1ccccc1N1CN(CCc2ccccc2)CNC1=S	Gal4-VP16 FLuc inconclusive
Cc1ccc(OCC(=O)Nc2ccc(O)c(-c3nc4ccccc4o3)c2)cc1	none
COc1ccc(NC2=NC(=S)N(c3cccc(C)c3)C23CCCCC3)cc1	Gal4-VP16 FLuc inconclusive, RORg inh 2µM
Cc1cccc(N2C(=N)SCC2=O)c1C	none
CCOC(=O)c1c(-c2cccc([N+](=O)[O-])c2)csc1NC(=O)CCCOc1ccccc1	Gal4-VP16 FLuc 8.9µM, RORg inh inconclusive, TRPV1 potentiator inconclusive
Cc1ccc(-c2cnc3ccccc3n2)cc1C	Gal4-VP16 FLuc inconclusive, RORg inh 10µM
Cc1ccc(-c2nc3cc(N)ccc3o2)cc1	Gal4-VP16 FLuc inconclusive, RORg inh inconclusive
CSc1ccccc1NC(=S)NCc1ccc(Cl)cc1	Gal4-VP16 FLuc 11.2µM, RORg inh 7.08µM
Cn1nc(C(=O)Nc2nc3ccccc3[nH]2)c2ccccc2c1=O	Gal4-VP16 FLuc inconclusive, RORg inh inconclusive
COC1CC2CCC(C)[C@](O)(O2)C(=O)C(=O)N2CCCCC2C(=O)OC(C(C)CC2CCC(O)C(OC)C2)CC(=O)C(C)/C=C(/C)C(O)C(OC)C(=O)C(C)CC(C)C=CC=C/C=C\1C (stereo partly specified)	Gal4-VP16 FLuc inconclusive (no result: TRPV1 ag, uPA surface inh, TRPV1 potentiator)
COc1ccc2nc3c(cc2c1)Cc1ccccc1-3	Gal4-VP16 FLuc 2.5µM, RORg inh 2.5µM (no result: TRPV1 ag, uPA surface inh, TRPV1 potentiator)
O=C(NC(=S)Nc1ccccc1N1CCOCC1)c1ccco1	Gal4-VP16 FLuc 14µM, RORg inh 14µM
CCc1ccc(CN(C)Cc2nc(Cc3cccc(C(F)(F)F)c3)no2)nc1	Gal4-VP16 FLuc inconclusive, RORg inh 2.2µM
CCCC(=O)c1ccc(N2CCC(C)CC2)c(F)c1	none
C/C(=N\NC(=O)CCCNc1ccc(C)cc1)c1ccccn1	Gal4-VP16 FLuc 13µM, RORg inh 2.2µM
COc1ccc(N=c2scc(-c3ccc(S(=O)(=O)N4CCOCC4)cc3)n2CCCO)cc1	Gal4-VP16 FLuc 5.6µM, RORg inh inconclusive (no result: uPA surface inh)
COc1ccc(CCN(Cc2ccccn2)C(=S)Nc2ccccc2Cl)cc1OC	Gal4-VP16 FLuc inconclusive, RORg inh 10µM
COC(=O)C1(CC(C)C)C=C2C(=C(C(C)C)C(=O)C2C)CN1 (stereo unspecified)	Gal4-VP16 FLuc inconclusive (no result: TRPV1 ag, uPA surface inh, TRPV1 potentiator)
CC1CCCCN1C(=S)NC(=O)c1cccs1 (stereo unspecified)	Gal4-VP16 FLuc 2.8µM, RORg inh 0.71µM
COc1ccc(/C=C/C(=O)Nc2ccccc2C(=O)O)cc1	Gal4-VP16 FLuc 10µM, RORg inh 7.94µM
Nc1nc(=S)[nH]c2c1C1(CCCC1)Cc1ccccc1-2	Gal4-VP16 FLuc 8.9µM, RORg inh 6.3µM
Fc1ccc(CNC(=S)Nc2ccc(Cl)cc2Cl)cc1	TRPV1 ag 87.6, Gal4-VP16 FLuc 5.62µM, RORg inh 3.98µM
NC(=S)N/N=C/c1cn(CCC(=O)O)nc1-c1cccc(Br)c1	RORg inh inconclusive
CC(C)c1ccc(OCC(=O)NCCO)cc1	TRPV1 ag inconclusive
CC(NC(=O)C(=O)N1CCCCC1)C(c1cccs1)N1CCN(C)CC1 (stereo unspecified)	none
Cc1ccc2c(Cl)cc(Cl)c(OCC(=O)Nc3cccc(S(N)(=O)=O)c3)c2n1	Gal4-VP16 FLuc inconclusive, RORg inh 14µM
Cc1ccc(S(=O)(=O)Nc2c(Cl)c(Cl)c(O)c3ccccc23)cc1	Gal4-VP16 FLuc inconclusive, RORg inh 18µM (no result: uPA surface inh)
CC(NS(=O)(=O)c1cccc(C(=O)NCc2ccncc2)c1)c1ccccc1 (stereo unspecified)	none (no result: Gal4-VP16 FLuc, RORg inh)
CCn1c(CSCc2ccccc2)n[nH]c1=S	Gal4-VP16 FLuc inconclusive, RORg inh 4µM
COc1ccc(/C(C)=N/NC(=O)C2CC2)cc1	none
CCOC(=O)[C@H]1[C@H]2COc3ccc(Cl)cc3[C@@H]2N2C(=O)c3cc(Br)ccc3NC(=O)[C@@]12C	TRPV1 ag inconclusive, TRPV1 potentiator inconclusive (no result: Gal4-VP16 FLuc, RORg inh)
NC(=O)c1c(NC(=O)c2ccc(F)cc2Cl)sc2c1CCC2	none
O=C(NCc1ccccn1)C(=O)NCC1OCCN1S(=O)(=O)c1ccc(Cl)cc1 (stereo unspecified)	none
COC(=O)[C@@H]1C[C@@]2(O)[C@@H](O)[C@@H](O)[C@@H](O)C[C@H]2N1Cc1ccc(N2CCOCC2)cc1	none (no result: TRPV1 ag, uPA surface inh, TRPV1 potentiator)

Compound activity (PubChem)
